The values below come from ChEMBL document CHEMBL3988442, “University of Dundee, Small-Polar-MMV Screening Library” (2021).

For part of these data: Entries with a potency or affinity are not part of this list.

What all share (parameters): scale not given: direction of the effect not stated beside the values
Experiment [1] addresses Protein translocase subunit SecA (Escherichia coli (strain K12)) (UniProt P10408). Put plainly: Assay to Identify E. coli SecA ATPase Inhibitors. It is filed as functional. The settings on record: 30 µM.
Experiment [2] deals with T1, Ubiquitin-activating enzyme e1, putative (Leishmania donovani (strain BPK282A1)) (UniProt E9BSI1).
T1 sequence (whole entry): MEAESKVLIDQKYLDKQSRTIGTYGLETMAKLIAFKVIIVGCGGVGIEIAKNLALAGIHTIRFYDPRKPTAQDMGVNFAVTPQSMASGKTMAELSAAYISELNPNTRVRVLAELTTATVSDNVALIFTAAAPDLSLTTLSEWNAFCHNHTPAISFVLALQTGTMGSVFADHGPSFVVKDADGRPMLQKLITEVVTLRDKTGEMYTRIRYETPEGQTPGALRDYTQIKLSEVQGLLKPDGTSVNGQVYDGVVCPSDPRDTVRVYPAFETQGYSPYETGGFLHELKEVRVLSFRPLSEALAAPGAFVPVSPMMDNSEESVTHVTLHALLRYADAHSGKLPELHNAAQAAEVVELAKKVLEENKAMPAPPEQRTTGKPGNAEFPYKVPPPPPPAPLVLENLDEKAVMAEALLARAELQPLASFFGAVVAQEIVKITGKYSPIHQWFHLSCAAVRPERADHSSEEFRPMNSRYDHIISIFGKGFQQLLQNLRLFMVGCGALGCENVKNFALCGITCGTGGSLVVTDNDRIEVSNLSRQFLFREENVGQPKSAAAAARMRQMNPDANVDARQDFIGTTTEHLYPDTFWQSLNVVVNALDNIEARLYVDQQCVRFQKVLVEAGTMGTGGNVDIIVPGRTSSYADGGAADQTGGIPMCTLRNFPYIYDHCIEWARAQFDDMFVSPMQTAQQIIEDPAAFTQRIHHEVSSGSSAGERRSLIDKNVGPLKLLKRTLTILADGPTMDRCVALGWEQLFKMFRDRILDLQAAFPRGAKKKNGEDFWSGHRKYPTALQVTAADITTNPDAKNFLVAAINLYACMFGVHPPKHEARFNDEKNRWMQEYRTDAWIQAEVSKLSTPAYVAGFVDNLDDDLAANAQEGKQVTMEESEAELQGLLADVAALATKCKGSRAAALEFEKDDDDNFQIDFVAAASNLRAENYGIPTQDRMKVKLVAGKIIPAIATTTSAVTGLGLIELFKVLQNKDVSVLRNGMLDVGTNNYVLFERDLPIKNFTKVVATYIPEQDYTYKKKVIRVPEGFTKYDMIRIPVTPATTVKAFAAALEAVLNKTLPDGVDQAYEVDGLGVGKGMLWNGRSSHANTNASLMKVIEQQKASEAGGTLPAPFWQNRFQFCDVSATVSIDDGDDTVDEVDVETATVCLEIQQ
Put plainly: Leishmania donovani Ubiquitin Activating Enzyme (LdE1). The settings on record: 30 µM. It is filed as functional.

In experiment [3] the target is AMP-activated protein kinase, AMPK (Homo sapiens) (UniProt P54646+O43741+P54619+Q9UGJ0+Q9Y478+Q13131+Q9UGI9). Put plainly: AMP-dependent Kinase enzyme assay. An in vitro enzyme assay that detects ADP turnover that is directly proportional to AMPK activity. This uses naive AMPK that is activated during the assay with MK-8722. The settings on record: 30 µM. It counts as functional.

Experiment [4] has as its target Sialic acid-binding Ig-like lectin 9 (Homo sapiens) (UniProt Q9Y336). Put plainly: Hs-Siglec9 ALPHAscreen SOP 20170721. The settings on record: 10 µM. In general terms: Alpha assays give light when donor and acceptor beads are brought close together.
Experiment [5] has as its system Trypanosoma cruzi. Put plainly: Trypanosoma cruzi phosphomannomutase and mannose-1-phosphate guanylyltransferase assay. It counts as functional. The settings on record: 10 µM.
Experiment [6] addresses T2, Arginase-2, mitochondrial (Homo sapiens) (UniProt P78540).
T2 sequence (whole entry): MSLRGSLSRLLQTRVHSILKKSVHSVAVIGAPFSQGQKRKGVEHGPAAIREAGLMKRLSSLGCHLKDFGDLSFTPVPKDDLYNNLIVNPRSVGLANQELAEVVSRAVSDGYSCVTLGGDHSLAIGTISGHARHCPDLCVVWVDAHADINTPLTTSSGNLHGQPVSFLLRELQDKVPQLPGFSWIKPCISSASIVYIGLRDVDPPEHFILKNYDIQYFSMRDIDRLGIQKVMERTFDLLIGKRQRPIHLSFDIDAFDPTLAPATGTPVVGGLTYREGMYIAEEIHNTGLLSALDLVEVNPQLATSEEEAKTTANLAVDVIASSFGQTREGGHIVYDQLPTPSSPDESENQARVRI
The experiment is described as follows: in vitro enzyme assay to detect the production of urea directly proportional to the activity of Arginase II. Note: in the data most compounds retested in dose-response had high values. It is filed as functional. The settings on record: 33.3 µM.

The target in experiment [7] is T3, Proteasome subunit beta (Trypanosoma cruzi) (UniProt O96673).
T3 sequence (whole entry): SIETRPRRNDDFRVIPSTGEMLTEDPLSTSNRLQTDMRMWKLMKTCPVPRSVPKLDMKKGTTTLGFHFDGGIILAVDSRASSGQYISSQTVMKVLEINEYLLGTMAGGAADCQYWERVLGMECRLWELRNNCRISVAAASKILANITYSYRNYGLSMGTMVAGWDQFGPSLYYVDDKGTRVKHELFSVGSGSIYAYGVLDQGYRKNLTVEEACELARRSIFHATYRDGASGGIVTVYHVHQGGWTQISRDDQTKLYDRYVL
The experiment is described as follows: Trypanosoma cruzi proteasome chymotrypsin-like activity (TcProtChymo) assay. Note: in the data most compounds retested in dose-response had high values. It counts as functional. The settings on record: 9.37 µM.

Experiment [8] is filed under the species Homo sapiens. Put plainly: To identify inhibition of the IFN signalling (Jak-Stat) pathway via expression of an eGFP reporter gene under the control of an IFN-stimulated response element (ISRE) containing MxA promoter. It counts as functional. The settings on record: 30 µM. In general terms: A reporter such as luciferase makes a cellular process visible.

In experiment [9] the target is T4, Tyrosyl-tRNA synthetase, putative (Trypanosoma cruzi (strain CL Brener)) (UniProt Q4DSP6).
T4 sequence (whole entry): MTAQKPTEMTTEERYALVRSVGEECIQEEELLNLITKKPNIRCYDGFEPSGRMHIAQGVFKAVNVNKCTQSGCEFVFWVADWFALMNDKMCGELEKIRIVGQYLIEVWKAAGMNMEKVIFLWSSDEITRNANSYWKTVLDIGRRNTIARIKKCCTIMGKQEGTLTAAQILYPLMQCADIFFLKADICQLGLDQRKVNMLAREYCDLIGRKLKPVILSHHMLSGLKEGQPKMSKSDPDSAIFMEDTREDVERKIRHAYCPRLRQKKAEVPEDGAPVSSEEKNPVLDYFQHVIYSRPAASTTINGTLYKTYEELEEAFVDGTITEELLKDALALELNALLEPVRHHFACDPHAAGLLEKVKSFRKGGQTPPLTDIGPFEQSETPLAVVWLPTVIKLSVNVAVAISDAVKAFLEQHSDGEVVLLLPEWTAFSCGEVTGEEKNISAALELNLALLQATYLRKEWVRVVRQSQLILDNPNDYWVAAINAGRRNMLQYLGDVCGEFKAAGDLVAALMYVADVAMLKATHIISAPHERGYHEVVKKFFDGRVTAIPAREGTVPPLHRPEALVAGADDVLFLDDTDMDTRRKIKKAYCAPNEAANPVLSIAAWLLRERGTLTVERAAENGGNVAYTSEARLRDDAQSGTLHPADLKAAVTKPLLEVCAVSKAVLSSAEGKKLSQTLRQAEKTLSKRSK
Put plainly: Trypanosoma cruzi tyrosyl tRNA synthetase (TcYRS) _High Tyrosine SOP. Note: in the data most compounds retested in dose-response had high values. It is filed as functional. The settings on record: 30 µM.

Experiment [10] concerns the target T4, Tyrosyl-tRNA synthetase, putative (Trypanosoma cruzi (strain CL Brener)). Put plainly: Trypanosoma cruzi tyrosyl tRNA synthetase (TcYRS) SOP. It counts as functional. The settings on record: 30 µM.
In experiment [11] the target is Chromo domain-containing protein 1 (Saccharomyces cerevisiae (strain ATCC 204508 / S288c) (Baker's yeast)) (UniProt P32657). The experiment is described as follows: ScCHD-1 Enzyme Inhibition Assay. Note: in the data most compounds retested in dose-response had high values. It counts as functional. The settings on record: 30 µM.
Chromo domain-containing protein 1 (Saccharomyces cerevisiae (strain ATCC 204508 / S288c) (Baker's yeast)), sequence (P32657 whole entry, the tested form may be a part): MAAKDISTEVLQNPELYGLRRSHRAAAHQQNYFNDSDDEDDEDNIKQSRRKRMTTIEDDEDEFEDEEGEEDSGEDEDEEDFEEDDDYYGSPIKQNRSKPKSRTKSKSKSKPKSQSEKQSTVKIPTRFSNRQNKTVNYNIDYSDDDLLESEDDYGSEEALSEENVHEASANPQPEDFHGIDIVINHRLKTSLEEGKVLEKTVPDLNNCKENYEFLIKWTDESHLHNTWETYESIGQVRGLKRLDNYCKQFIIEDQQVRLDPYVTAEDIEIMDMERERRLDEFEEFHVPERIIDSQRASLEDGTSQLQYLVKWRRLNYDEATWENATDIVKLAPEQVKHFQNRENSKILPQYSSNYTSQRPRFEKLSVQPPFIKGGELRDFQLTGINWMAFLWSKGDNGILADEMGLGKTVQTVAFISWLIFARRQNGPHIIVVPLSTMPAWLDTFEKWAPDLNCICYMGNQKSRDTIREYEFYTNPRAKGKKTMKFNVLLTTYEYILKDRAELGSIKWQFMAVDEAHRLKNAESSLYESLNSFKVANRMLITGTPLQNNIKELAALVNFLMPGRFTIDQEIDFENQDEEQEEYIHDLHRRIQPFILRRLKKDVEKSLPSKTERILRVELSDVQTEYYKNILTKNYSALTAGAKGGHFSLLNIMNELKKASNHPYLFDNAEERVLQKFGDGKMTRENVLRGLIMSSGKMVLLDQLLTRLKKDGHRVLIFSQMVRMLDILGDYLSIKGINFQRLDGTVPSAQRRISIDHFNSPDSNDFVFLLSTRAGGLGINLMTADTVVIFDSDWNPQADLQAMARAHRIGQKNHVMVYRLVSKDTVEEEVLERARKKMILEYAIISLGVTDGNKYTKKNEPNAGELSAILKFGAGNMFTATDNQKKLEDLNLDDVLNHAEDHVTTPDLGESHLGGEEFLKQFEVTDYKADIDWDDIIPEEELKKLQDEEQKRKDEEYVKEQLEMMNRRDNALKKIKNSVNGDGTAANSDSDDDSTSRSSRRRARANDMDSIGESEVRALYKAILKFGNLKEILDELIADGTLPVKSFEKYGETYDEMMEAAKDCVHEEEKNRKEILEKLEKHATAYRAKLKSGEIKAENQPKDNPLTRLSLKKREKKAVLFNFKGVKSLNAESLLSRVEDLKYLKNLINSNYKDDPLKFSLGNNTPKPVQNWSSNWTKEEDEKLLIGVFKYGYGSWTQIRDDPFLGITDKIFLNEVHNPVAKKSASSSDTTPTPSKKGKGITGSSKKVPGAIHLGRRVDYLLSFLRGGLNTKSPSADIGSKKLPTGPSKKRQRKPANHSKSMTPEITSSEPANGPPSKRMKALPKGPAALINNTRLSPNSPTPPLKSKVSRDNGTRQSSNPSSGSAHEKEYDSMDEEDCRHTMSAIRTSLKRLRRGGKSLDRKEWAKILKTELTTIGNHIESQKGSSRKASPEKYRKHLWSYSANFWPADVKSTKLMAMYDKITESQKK

Sialic acid-binding Ig-like lectin 9 (Homo sapiens), sequence (Q9Y336 whole entry): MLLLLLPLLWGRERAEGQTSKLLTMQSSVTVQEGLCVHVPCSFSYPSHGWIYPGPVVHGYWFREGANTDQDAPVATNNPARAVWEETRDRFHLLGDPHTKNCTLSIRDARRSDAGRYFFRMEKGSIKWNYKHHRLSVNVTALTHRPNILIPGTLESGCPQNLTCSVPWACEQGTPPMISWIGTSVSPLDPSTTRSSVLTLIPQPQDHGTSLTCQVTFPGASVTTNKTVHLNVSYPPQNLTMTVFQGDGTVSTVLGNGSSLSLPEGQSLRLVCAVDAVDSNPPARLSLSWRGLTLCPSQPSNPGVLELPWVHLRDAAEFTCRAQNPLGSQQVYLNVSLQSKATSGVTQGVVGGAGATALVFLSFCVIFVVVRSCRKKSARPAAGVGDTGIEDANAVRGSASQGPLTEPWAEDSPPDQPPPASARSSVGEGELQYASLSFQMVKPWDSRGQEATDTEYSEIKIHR
Protein translocase subunit SecA (Escherichia coli (strain K12)), sequence (P10408 whole entry): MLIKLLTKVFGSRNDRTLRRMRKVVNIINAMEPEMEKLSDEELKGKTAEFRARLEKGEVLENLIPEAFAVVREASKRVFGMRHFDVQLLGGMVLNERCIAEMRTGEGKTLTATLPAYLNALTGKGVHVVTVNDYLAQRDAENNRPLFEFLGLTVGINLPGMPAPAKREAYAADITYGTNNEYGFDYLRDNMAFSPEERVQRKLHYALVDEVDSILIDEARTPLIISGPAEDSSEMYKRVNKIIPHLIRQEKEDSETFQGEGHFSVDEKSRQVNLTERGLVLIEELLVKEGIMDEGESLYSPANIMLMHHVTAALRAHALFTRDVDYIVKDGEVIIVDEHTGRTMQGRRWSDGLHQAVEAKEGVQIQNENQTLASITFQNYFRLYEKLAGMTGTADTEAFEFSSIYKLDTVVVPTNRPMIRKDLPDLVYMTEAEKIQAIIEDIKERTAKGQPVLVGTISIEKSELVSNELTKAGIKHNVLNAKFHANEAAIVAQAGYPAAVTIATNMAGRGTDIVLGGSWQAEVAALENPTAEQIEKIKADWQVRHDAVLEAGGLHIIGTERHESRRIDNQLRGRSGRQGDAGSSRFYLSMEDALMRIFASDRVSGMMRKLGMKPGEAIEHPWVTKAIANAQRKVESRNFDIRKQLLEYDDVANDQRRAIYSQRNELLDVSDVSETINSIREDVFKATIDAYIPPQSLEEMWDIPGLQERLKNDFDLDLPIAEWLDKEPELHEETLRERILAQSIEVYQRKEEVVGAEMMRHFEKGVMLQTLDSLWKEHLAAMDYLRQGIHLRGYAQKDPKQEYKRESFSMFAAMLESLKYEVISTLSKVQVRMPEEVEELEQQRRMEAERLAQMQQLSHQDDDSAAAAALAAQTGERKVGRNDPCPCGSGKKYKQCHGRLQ

Turning to `CNC(=O)Nc1cc(-c2ccccc2C)nn1CCO`, the Percent Effect was -4.2% in experiment [1]; 7.89% in experiment [2]; -1.72% in experiment [3]; -9.84% in experiment [4]; -3.8% in experiment [5]; -5.92% in experiment [6]. In addition, the Percent Effect was 17.2% in [7]; -9.47% in experiment [8]; 1.06% in experiment [9]; 0% in [10]; -7.09% in experiment [11].
With `CN1CCCC(Cc2ccnc3ccncc23)CC1` (centres undefined), the Percent Effect is -5.09% in [1]; -1.35% in [2]; 2.02% in experiment [3]; 0.644% in [4]; -0.988% in experiment [5]; -2.09% in [6]. Also, the Percent Effect in [7] was -0.312%; in [8], 3.76%; in experiment [9], 2.15%; in [10], -1.3%; in experiment [11] it was 4.65%.
In the case of `O=C(c1ccccn1)N1C[C@@H]2CC[C@H](C1)N(C(=O)CCc1ccsc1)C2`, the Percent Effect in [1] was -0.66%; in [2], 7.79%; in experiment [3] it was 1.47%; in experiment [4], 8.15%; in [5], -4.82%; in experiment [6], -5.52%. The Percent Effect was 13.3% in [7]; 5.27% in experiment [8]; 7.53% in experiment [9]; 13.6% in [10]; -2.49% in experiment [11].
On to `Cc1nc(-c2ccccc2)n(CC(=O)NCC(C)C)n1`, for which the Percent Effect is -1.39% in [1]; 13.5% in experiment [2]; -9.59% in [3]; -7.18% in experiment [4]; -7.08% in experiment [5]; -4.01% in experiment [6]. Moreover, the Percent Effect is 1.62% in experiment [7]; 19.8% in experiment [8]; 5.42% in experiment [9]; 13.6% in experiment [10]; -5.55% in experiment [11].
For the compound `COc1ccc2c(c1)CN(Cc1nc3c(cnn3C)c(=O)[nH]1)CC2`, the Percent Effect is -1.51% in experiment [1]; 15.2% in experiment [2]; -8.08% in experiment [3]; 0.541% in [4]; 0.85% in [5]; 2.66% in experiment [6]. Moreover, the Percent Effect was 7.45% in [7]; 8.47% in experiment [8]; 4.43% in [9]; 21.5% in [10]; -7.47% in experiment [11].
Regarding `CCOCCCNc1nc(O)cc(C2CC(=O)N(C)C2)n1` (centres undefined), the Percent Effect is -3.32% in [1]; 6.76% in experiment [2]; -1.4% in experiment [3]; 1.36% in [4]; 3.95% in experiment [5]; -4.41% in [6]. Besides, the Percent Effect in experiment [7] is 9.83%; in experiment [8], -10.5%; in [9] it was 1.07%; in [10], 9.09%; in [11], -25.9%.
As for `CN1CC(=O)N(c2cnn(C)c2)CC12CCN(Cc1nccn1C)C2` (centres undefined), the Percent Effect in experiment [1] was -0.706%; in experiment [2], 8.22%; in experiment [3] it was 4.05%; in experiment [4], 7.48%; in experiment [5], -4.17%; in experiment [6] it was -0.399%. The Percent Effect in experiment [7] is 10.2%; in experiment [8] it was 6.84%; in [9] it was 4.17%; in experiment [10], 6.17%; in experiment [11], -4.89%.
As for `COc1ccc(-n2ccc(C(=O)N3CCN(C)CC3C)n2)cc1` (centres undefined), the Percent Effect was -5.91% in experiment [1]; 10.4% in experiment [2]; 5.54% in experiment [3]; 7.32% in experiment [4]; 0.374% in experiment [5]; -0.712% in experiment [6]. The Percent Effect is -0.676% in [7]; 3.45% in experiment [8]; 8.74% in [9]; 14.6% in [10]; -5.54% in experiment [11].
In the case of `COCc1cn([C@@H]2c3ccccc3C3(CCNCC3)[C@H]2O)nn1`, the Percent Effect in [1] was -4.27%; in experiment [2], 9.72%; in [3], 2.64%; in experiment [4], 16.1%; in experiment [5], 6.71%; in experiment [6], 24.7%. For the same compound, the Percent Effect in [7] was 3.16%; in experiment [8] it was 3.98%; in experiment [9] it was 4.21%; in [10] it was 10.3%; in [11], -5.28%.
